From PubChem BioAssay
Hits are enriched below; roughly 11% of the tested compounds scored in any of these assays.
HPGD inh – HPGD (human) dehydrogenase inhibition; 4.3% of 150,000 active; purified HPGD, NADH fluorescence kinetic, PGE2 substrate; AID 894; Potency, µM, inactives show top-dose activity change, negative = inhibition, usual class: inhibitors; note: potency is the fitted concentration of half-maximal effect
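NADH formation kinetics: reaction with 30 uM PGE2 and 1 mM NAD+ (final), 20 nM enzyme, Tris-HCl pH 8 with Tween 20, after 15 min compound preincubation at room temperature. Fluorescence change, last versus first of five reads.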
ALDH1A1 block – ALDH1A1 (human) enzyme inhibition; Potency, µM (titrated, usually from 75.3 µM), for inactives: at the top dose activity, negative = inhibition, usual class: inhibitors; Purified ALDH1A1, NADH fluorescence, propionaldehyde substrate; 7.3% of 220,000 active;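 note: potency is the fitted concentration of half-maximal effect; plate controls were no enzyme wells and a reference inhibitor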
Target sequence (P00352 whole entry, looked up): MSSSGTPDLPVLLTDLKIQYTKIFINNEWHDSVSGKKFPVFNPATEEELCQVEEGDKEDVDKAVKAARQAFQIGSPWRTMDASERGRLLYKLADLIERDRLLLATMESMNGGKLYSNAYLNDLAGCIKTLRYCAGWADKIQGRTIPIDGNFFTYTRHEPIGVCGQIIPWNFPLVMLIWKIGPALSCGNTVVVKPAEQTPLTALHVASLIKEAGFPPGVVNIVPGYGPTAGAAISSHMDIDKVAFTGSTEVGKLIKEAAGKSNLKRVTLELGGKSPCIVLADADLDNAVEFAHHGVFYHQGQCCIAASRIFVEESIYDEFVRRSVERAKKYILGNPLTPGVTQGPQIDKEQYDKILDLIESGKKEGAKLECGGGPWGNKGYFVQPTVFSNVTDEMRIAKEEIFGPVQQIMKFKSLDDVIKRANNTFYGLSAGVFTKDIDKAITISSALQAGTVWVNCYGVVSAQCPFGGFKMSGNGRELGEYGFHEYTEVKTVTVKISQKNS
PNC assembly inh – inhibitors of perinucleolar compartment assembly | 3.1% of 140,000 active | PC3M PTB-GFP, PNC prevalence imaging, 16 h; active compounds read low | activity change (PNC), negative = inhibition, % at 10 µM;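 active = readout at or below -70, meaning at least 70% loss of cells showing the perinucleolar compartment, a nuclear body marking cancer cells; inconclusive = readout between -30 and a set limit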;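 note: plate controls were DMSO wells for no effect and camptothecin positive control wells for full effect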
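Read-out is percentage of cells bearing a perinucleolar compartment, from automated 20x imaging of fixed, Hoechst-stained PC3M PTB-GFP cells. Cells were seeded 4 h, then exposed 16 h to compound (23 nl of library stock) in duplicate plates.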
An asterisk follows results filed as active; [ ] = dose if it differs, or a comment. Unless noted, calls come from the whole dose curve; as a rule, active = well fitted inhibition curve with a large enough effect (not every such curve was filed as active); inconclusive = small, poorly fitted or top-dose-only effect, or another doubt; inactive = no such curve, though single readings can be large or run the other way. Unless noted, % is set by controls: 0 for no effect and ±100 for the full control effect.

O=C(O)CCS(=O)(=O)c1ccccc1Cl was read as ALDH1A1 block 9%.
`Cc1ccc(C(=O)NC=C(Cl)Cl)cc1` gave HPGD inh 28µM*, ALDH1A1 block -4% and PNC assembly inh inconclusive.
For COc1ccc2cc(Br)ccc2c1CC(=O)NC(C)(C)C the results were HPGD inh -13%, ALDH1A1 block -3% and PNC assembly inh -3.
Screening CN1C2CCC1/C(=C\c1ccc(F)cc1)C(=O)/C2=C/c1ccc(F)cc1 returned HPGD inh -4%, ALDH1A1 block -1% and PNC assembly inh 0.
Screening CCOCC(=O)Nc1cc(S(=O)(=O)N2CCOCC2)ccc1N1CCCCC1 returned ALDH1A1 block 2.8µM*.
`O=C(NCc1ccccc1)c1cccc(COc2ccc3c(c2)CCC3)c1` gave HPGD inh -8%, ALDH1A1 block 2% and PNC assembly inh inconclusive.
For O=C(c1ccc(Cl)c(S(=O)(=O)N2CCCC2)c1)N1CCN(c2ncccn2)CC1 the results were ALDH1A1 block -11%.
O=C(CSc1nnc2scc(-c3ccccc3)n12)N1CCCc2ccccc21 was read as HPGD inh -9%, ALDH1A1 block 11µM* and PNC assembly inh -10.
Screening CCOc1ccccc1NC(C)C(=O)Nc1cc(C(F)(F)F)ccc1N1CCOCC1 (configuration not stated) returned HPGD inh -3%, ALDH1A1 block 0% and PNC assembly inh 47.
`C/C(O)=C\c1nc2ccccc2oc1=O` gave HPGD inh -6%, ALDH1A1 block -3% and PNC assembly inh 24.
`C=CCN1c2ccccc2[C@]23C[C@@H](C(=O)OC)N(S(=O)(=O)c4c(C)noc4C)C2=NC(C(=O)OC)=C(C(=O)OC)[C@H]13` gave HPGD inh 3% and ALDH1A1 block 3%[13.5 µM].
For COc1ccc(N2C(=O)CC(Sc3nnc(-c4ccccc4F)n3C)C2=O)cc1 (configuration not stated) the results were ALDH1A1 block 1.8µM*.
`Cc1ccc(C(=O)N/C(=C/c2ccco2)C(=O)OCN2C(=O)c3ccccc3C2=O)cc1` gave HPGD inh -10%, ALDH1A1 block inconclusive and PNC assembly inh -14.
For COc1ccccc1N1CCN(CCCCN2C(=O)c3ccccc3C2=O)CC1 the results were HPGD inh -25% and ALDH1A1 block 13µM*.
`Nn1cc(-c2ccccc2)nc1SCC(=O)Nc1ccc2c(c1)OCO2` gave HPGD inh -17%, ALDH1A1 block 1.4µM* and PNC assembly inh inconclusive.
`Cc1cc(Cl)ccc1OCCCC(=O)N1CCCc2ccccc21` gave HPGD inh -18%, ALDH1A1 block -3% and PNC assembly inh -94*.
Screening Cc1ccc(N2C(=O)c3cccc4cccc(c34)C2=O)cc1 returned ALDH1A1 block -9%.
Screening O=C(Cn1nnc(-c2ccc(CN3CCOCC3)cc2)n1)N1CCCc2ccccc21 returned HPGD inh -10%, ALDH1A1 block 1% and PNC assembly inh 17.
`Cc1ccc(-c2ccc(/C=N/NC(=O)c3ccccc3O)o2)cc1` gave ALDH1A1 block -10%.
Screening COCCCNC(=S)NNC(=O)c1ccc(S(=O)(=O)N2CCC(C)CC2)cc1 returned ALDH1A1 block -2%.
O=C(NCc1cccnc1)C1CC(=O)N(C2CCCCC2)C1 (configuration not stated) was read as HPGD inh -8%, ALDH1A1 block 7% and PNC assembly inh -17.
CC(C)[C@H](N=Cc1ccccc1O)C(=O)O was read as HPGD inh -4% and ALDH1A1 block -10%[13.5 µM].
`Cc1ccccc1C(=O)N[C@H](C(=O)OCC(=O)c1ccc[nH]1)C(C)C` gave HPGD inh -10%, ALDH1A1 block -10% and PNC assembly inh 4.
CS(=O)(=O)N(Cc1ccco1)CC(O)Cn1cc(C=O)c2ccccc21 (configuration not stated) was read as HPGD inh -25%, ALDH1A1 block 1.3µM* and PNC assembly inh -88*.
Screening CC1(C(=O)N2CC3(CC(c4cccc([N+](=O)[O-])c4)=NO3)C[C@H]2C(=O)NCC(N)=O)CC1 (some centres not stated) returned HPGD inh -6%, ALDH1A1 block 5% and PNC assembly inh 114.
COC(=O)c1cc(Cl)c(NC(=O)/C=C/c2ccc(Cl)cc2)cc1OC was read as HPGD inh inconclusive, ALDH1A1 block inconclusive and PNC assembly inh 0.
Screening NC(=O)c1ncc(C(F)(F)F)cc1Oc1cccnc1 returned ALDH1A1 block 6%.
O=C(CSc1nnc(CN2CCOCC2)n1-c1ccccc1)N1CCc2ccccc21 was read as HPGD inh 0%, ALDH1A1 block 7.9µM* and PNC assembly inh -3.
Screening OCCC1CN(Cc2cn[nH]c2C2CCCCC2)CCN1C1CCCC1 (configuration not stated) returned ALDH1A1 block 14%.
For CCOC(=O)C1=C(C)NC(=S)NC1c1ccc(-c2cccc(Cl)c2C)o1 (configuration not stated) the results were HPGD inh -11%, ALDH1A1 block 0.89µM* and PNC assembly inh -21.
`O=C(Nc1ccccc1C(=O)NCc1ccco1)c1ccco1` gave HPGD inh -16%, ALDH1A1 block inconclusive and PNC assembly inh 25.
Screening O=[N+]([O-])c1ccc(/C=N/n2c(-c3cccnc3)n[nH]c2=S)cc1 returned ALDH1A1 block 2.8µM* and PNC assembly inh -13.
For CC1(c2ccccc2)NC(=O)N(CCOc2ccccc2)C1=O (configuration not stated) the results were HPGD inh 1%, ALDH1A1 block 22µM* and PNC assembly inh -10.
COC(=O)c1ccccc1NC(=S)NC(=O)c1ccc(C)cc1 was read as HPGD inh -30%, ALDH1A1 block inconclusive and PNC assembly inh inconclusive.
For CCCCCCCCOc1ccc(C(=O)O)cc1 the results were HPGD inh -11% and ALDH1A1 block 15%.
Screening Nc1cc(=O)[nH]n1C1CCCCC1 returned ALDH1A1 block -2%.
Screening CCOC(=O)c1c(NC(=O)CC2SC(N)=NC2=O)sc(C)c1C (configuration not stated) returned ALDH1A1 block 0%.
CN(C)C(=O)c1ccc(-c2nc(NCc3cccs3)c3ccccc3n2)cc1 was read as HPGD inh 16µM* and ALDH1A1 block 1%.
COc1ccc(C(=O)c2ccccc2)cc1 was read as ALDH1A1 block -9%.
CC(C)CC(N)C(=O)OCc1ccc([N+](=O)[O-])cc1 (configuration not stated) was read as ALDH1A1 block -9%.
For CCOCCCn1c(C)nc2c(c1=O)c1nc3ccccc3nc1n2-c1ccc2c(c1)OCCO2 the results were ALDH1A1 block -10%.
`Cc1cccc(-n2ncc3c(N4CCOCC4)ncnc32)c1` gave HPGD inh -6%, ALDH1A1 block inconclusive and PNC assembly inh 10.
